Source: PubChem (National Center for Advancing Translational Sciences (NCATS))
An excerpt weighted towards active compounds, which were near 9.4% of everything screened.
Rab9 promoter act: qHTS Assay for Rab9 Promoter Activators; Huh7 Rab9 promoter-luciferase reporter, luminescence, 24 h; Potency, µM (series often up to 9.22 µM), most hits filed as activators; 320,000 tested, 2.8% active; note: nearly all actives have a fitted effect of over 60% in size
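Promoter activation is measured as luciferase luminescence in Huh7 cells stably transfected with a Rab9 promoter–luciferase construct, following 24 h compound exposure at 37 °C and 10 min reagent incubation at ambient temperature.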
SMN2 splice enh: qHTS Assay for Enhancers of SMN2 Splice Variant Expression; HEK293 SMN2-luciferase splicing reporter, luminescence, 30-36 h; Potency, µM (doses to about 46.1 µM), hits mostly activators; 210,000 tested, 2.8% active; AID 1458, 2008; note: nearly all actives have a fitted effect of over 55% in size
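HEK293 cells carry an SMN2 […]–luciferase reporter in which exon 7 inclusion puts luciferase in frame. Cells were plated 10-12 h before compound addition, then incubated 30-36 h at 37C. ONE-Glo luminescence was read; sodium butyrate at 4.5 mM final served as control.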
ELG1 genotoxic: qHTS screen for small molecules that induce genotoxicity in human embryonic kidney (HEK293T) cells expressing luciferase-tagged ELG1. HEK293T ELG1-luciferase reporter, luminescence, 16 h. Potency, µM (top dose mostly 46 µM), hits mostly activators. 330,000 tested, 1.3% active. AID 504466, 2011; note: nearly all actives have a fitted effect of over 60% in size
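After overnight (16 hr) compound treatment at 37 °C, ELG1-luciferase HEK293T cells were lysed with ONE-Glo; luminescence quantified 30 min later at room temperature.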
ELG1 repair inh: qHTS screen for small molecules that inhibit ELG1-dependent DNA repair in human embryonic kidney (HEK293T) cells expressing luciferase-tagged ELG1. HEK293T ELG1-luciferase reporter, luminescence, 16 h; DNA damage induced by 5-fluorouridine. Potency, µM (series often up to 46.1 µM), most hits filed as inhibitors. AID 504467, 2011. 330,000 tested, 2.3% active; note: nearly all actives have a fitted effect of over 55% in size
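Cells (2,000 per well) received 5-fluorouridine plus test compound or DMSO and were incubated 16 hr at 37 °C, 5% CO2. Luciferase activity was read by luminescence 30 min after ONE-Glo addition; signal suppression marked inhibition of damage-induced ELG1 function.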
NPC1 prom act: qHTS Assay for NPC1 Promoter Activators; Huh7 NPC1 promoter luciferase reporter, 24 h; AID 485313, 2010; 320,000 tested, 2.4% active; Potency, µM (series often up to 9.22 µM), most hits filed as activators; note: nearly all actives have a fitted effect of over 60% in size
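Compounds in DMSO were transferred onto Huh7 NPC1-luciferase reporter cells pre-incubated 2 h; after 24 h at 37 °C, Amplite reagent was dispensed and luminescence recorded 10 min later.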
FLuc counter: qHTS profiling assay for firefly luciferase inhibitor/activator using purifed enzyme and Km concentrations of substrates (counterscreen for miR-21 project). 360,000 tested, 6.9% active. Potency, µM (doses to about 57.5 µM), usual class: inhibitors. AID 588342, 2011. purified FLuc, Km substrates, luminescence inhibition; note: nearly all actives have a fitted effect of over 55% in size
Target sequence (P08659 whole entry, looked up): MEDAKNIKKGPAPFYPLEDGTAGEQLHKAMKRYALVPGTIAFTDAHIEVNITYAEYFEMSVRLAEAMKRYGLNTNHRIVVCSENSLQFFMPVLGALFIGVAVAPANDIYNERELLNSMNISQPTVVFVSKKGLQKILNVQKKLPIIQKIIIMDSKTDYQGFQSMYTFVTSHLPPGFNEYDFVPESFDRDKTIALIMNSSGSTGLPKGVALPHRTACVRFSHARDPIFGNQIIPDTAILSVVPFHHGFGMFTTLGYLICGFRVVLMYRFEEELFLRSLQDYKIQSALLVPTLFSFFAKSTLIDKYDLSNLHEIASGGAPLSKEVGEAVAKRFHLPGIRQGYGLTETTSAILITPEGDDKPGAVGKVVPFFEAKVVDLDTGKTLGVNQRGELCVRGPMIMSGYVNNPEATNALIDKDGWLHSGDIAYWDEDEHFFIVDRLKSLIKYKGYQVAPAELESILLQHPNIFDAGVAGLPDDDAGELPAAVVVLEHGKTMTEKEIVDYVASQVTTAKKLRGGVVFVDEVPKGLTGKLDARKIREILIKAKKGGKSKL
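Biochemical qHTS of compounds, final roughly 60 µM downward over six points, against 10 nM purified firefly luciferase using Km concentrations of substrates (10 uM D-luciferin, 10 uM ATP) in Tris acetate pH 7.5 buffer; luminescence output.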
Numbers stand for hits. Calls come from the whole dose curve; as a rule, active = well fitted curve in the direction sought with a large enough effect; inconclusive = small, poorly fitted or top-dose-only effect, or another doubt; inactive = no such curve, though single readings can be large; an effect the other way counts as inactive or inconclusive.

Cc1ccc(NC(=O)c2ccc(OC(=O)COc3cccc(Cl)c3)cc2)cc1 was read as Rab9 promoter act 2.82µM, SMN2 splice enh 25.1µM, ELG1 genotoxic inconclusive, ELG1 repair inh inconclusive, NPC1 prom act 2.82µM and FLuc counter inconclusive.
`O=C(N/N=C/c1ccc(N2CCOCC2)cc1)c1ccc(NS(=O)(=O)c2cccs2)cc1` gave Rab9 promoter act inactive, SMN2 splice enh inactive, ELG1 genotoxic inactive, ELG1 repair inh inactive, NPC1 prom act inactive and FLuc counter 7.57µM.
For COc1cc(CN(C(=O)COc2ccccc2Cl)c2ccccn2)cc(OC)c1OC the results were FLuc counter inactive.
For Cc1ccc(OCC(=O)NC(=S)Nc2ccccn2)c(Br)c1 the results were Rab9 promoter act 2.8µM, ELG1 genotoxic 0.13µM, ELG1 repair inh inconclusive, NPC1 prom act 1.6µM and FLuc counter 0.19µM.
For Cc1cccc(/C=C\c2nc3ccccc3c(=O)[nH]2)c1 the results were Rab9 promoter act inconclusive, SMN2 splice enh 2.8µM, ELG1 genotoxic 10µM, ELG1 repair inh inconclusive, NPC1 prom act inconclusive and FLuc counter 0.85µM.
For CN1CCc2c(sc(/N=C/c3c[nH]c4ccccc34)c2C#N)C1 the results were Rab9 promoter act 2.8µM, ELG1 genotoxic inconclusive, ELG1 repair inh inconclusive, NPC1 prom act inactive and FLuc counter 1.3µM.
For CCOC(=O)c1ccccc1NC(=O)CSc1ncc2c(n1)-c1ccccc1N(CC)S2(=O)=O the results were FLuc counter inactive.
For Nc1nccc(-c2cc(-c3ccc(Cl)cc3Cl)no2)n1 the results were Rab9 promoter act 0.316µM, ELG1 genotoxic inconclusive, ELG1 repair inh inconclusive, NPC1 prom act 0.355µM and FLuc counter 0.675µM.
CC(=O)N=c1sc2cc(C)ccc2n1C was read as Rab9 promoter act inactive, SMN2 splice enh inactive, ELG1 genotoxic 12.6µM, ELG1 repair inh inconclusive, NPC1 prom act inactive and FLuc counter inconclusive.
O=C(CN1CCN(CC(=O)Nc2ccc(-c3ccccc3)cc2)CC1)Nc1ccc(F)cc1 was read as Rab9 promoter act inactive, ELG1 genotoxic inactive, ELG1 repair inh inactive, NPC1 prom act inactive and FLuc counter inactive.
For Cc1cc(N/C=C/C(=O)c2ccccc2)ccc1Br the results were Rab9 promoter act 3.16µM, ELG1 genotoxic inconclusive, ELG1 repair inh inconclusive, NPC1 prom act inconclusive and FLuc counter 0.477µM.
For CCOC(=O)CSc1nnc(NC(=O)c2ccco2)s1 the results were Rab9 promoter act inactive, ELG1 genotoxic inactive, ELG1 repair inh inactive, NPC1 prom act inactive and FLuc counter inactive.
For COc1ccc(/C=N/c2nc3ccccc3n2C)cc1OC the results were Rab9 promoter act inactive, SMN2 splice enh inactive, ELG1 genotoxic inactive, ELG1 repair inh inactive, NPC1 prom act inactive and FLuc counter 0.76µM.
COC(=O)c1ccccc1NC(=O)c1ccc(CN2CC(=O)N3CCCCC3C2=O)cc1 (stereo not given) was read as FLuc counter inactive.
Screening CC(C)(C)c1ccc(C(=O)N2CC(=O)Nc3ccc(F)cc3C2c2ccc(F)cc2)cc1 (stereo not given) returned SMN2 splice enh inactive and FLuc counter inactive.
Screening O=C(CCCn1c2ccccc2c(=O)c2ccccc21)Nc1ccc(F)cc1Cl returned SMN2 splice enh inactive and FLuc counter inactive.
For Cc1ccc2cc3c(N)c(C(=O)N4CC(=O)Nc5ccccc54)sc3nc2c1 the results were Rab9 promoter act inactive, SMN2 splice enh inactive, ELG1 genotoxic inactive, ELG1 repair inh inactive, NPC1 prom act inactive and FLuc counter inactive.
c1cncc(-c2nc(-c3ccco3)cs2)c1 was read as Rab9 promoter act inactive, SMN2 splice enh inconclusive, ELG1 genotoxic inactive, ELG1 repair inh inconclusive, NPC1 prom act inactive and FLuc counter inconclusive.
